Each structure is given as a SMILES string. A number with no mark means an inactive call. Results filed as inconclusive are left out. The source made the active and inactive calls. Unless noted, calls come from the whole dose curve; as a rule, active = well fitted curve in the direction sought with a large enough effect in the repeat runs; inconclusive = weak or mixed curves; inactive = no such curve, though single readings can be large; an effect the other way counts as inactive or inconclusive.

Experiment [1] addresses Progesterone receptor (Homo sapiens) (UniProt P06401). The experiment in a line: qHTS assay to identify small molecule agonists of the progesterone receptor (PR) signaling pathway (AID 1346784; calls by dose curve; note: nearly all actives have a fitted effect of over 30% in size; note: potency is the fitted concentration of half-maximal effect). In outline:
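Cells (PR-UAS-bla HEK 293T, GripTite) were plated in assay medium containing 2% charcoal-stripped FBS and incubated 6 hr. Test compounds in DMSO were added for 16 hr at 37C. FRET substrate was then loaded for 2 hr at room temperature before fluorescence reading.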

For experiment [2] the target is unchanged. The experiment in a line: qHTS assay to identify small molecule antagonists of the progesterone receptor (PR) signaling pathway (AID 1346795; active = well fitted inhibition curve with a large enough effect in the signal ratio in the repeat runs, not every such curve was filed as active; the % refers to the signal ratio). In outline:
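Antagonist mode: compounds tested against 1 nM (final) promegestone stimulation in HEK293T cells expressing PR-UAS-bla reporter, 16 hr at 37C, 5% CO2; beta-lactamase activity detected via B/G FRET substrate after 2 hr at room temperature.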
For orientation: qHTS replaces the single test concentration by a dilution series.

A short description of experiment [3]: qHTS assay to identify small molecule antagonists of the progesterone receptor (PR) signaling pathway - cell viability counter screen (AID 1346798). Note: series mostly up to about 92 µM; nearly all actives have a fitted effect of over 50% in size. In outline:
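Counter screen for cytotoxicity: viability of PR-UAS-bla HEK293T cells was measured with CellTiter-Glo luminescence following 16 hr compound exposure in the presence of R5020.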

Experiment [4] is described as follows: qHTS assay to identify small molecule agonists of the progesterone receptor (PR) signaling pathway - cell viability counter screen (AID 1346799; calls by dose curve; note: nearly all actives have a fitted effect of over 45% in size). The method, boiled down: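 Cells (PR-UAS-bla HEK293T) are plated at 3,000/well in 2% charcoal-stripped FBS medium, rested 6 hr, dosed and incubated 16 hr at 37C. CellTiter-Glo is then added and luminescence measured after 30 min at room temperature.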

The nature of experiment [5]: qHTS assay to identify small molecule antagonists of the TGF-beta/Smad signaling pathway - cell viability counter screen (AID 1346824). Note: nearly all actives have a fitted effect of over 50% in size. In outline: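 SBE-bla HEK 293T cells, incubated overnight, then compound plus 0.25 ng/mL TGF-beta1 (stock added) for 5 hr at 37 C. Viability was read in the same wells by CellTiter-Glo luminescence after 30 min at room temperature.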

Experiment [6] is described as follows: qHTS assay to identify small molecule agonists of the TGF-beta/Smad signaling pathway (AID 1346859; active = well fitted activation curve with a large enough effect in the signal ratio in the repeat runs, not every such curve was filed as active; the % refers to the signal ratio; note: series mostly up to about 77 µM). In outline: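 Reporter line: HEK 293T with stably integrated SBE-controlled beta-lactamase. Compound exposure lasts 5 hr at 37 C and 5% CO2; substrate loading follows for 2 hr at room temperature, with emission read at 460 and 530 nm.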
Experiment [7] addresses Thyrotropin-releasing hormone receptor (Homo sapiens) (UniProt P34981). In words: qHTS assay to identify small molecule antagonists of the thyrotropin-releasing hormone receptor (TRHR) signaling pathway (AID 1346877; active = well fitted inhibition curve with a large enough effect in the repeat runs, not every such curve was filed as active; note: series mostly up to about 51 µM). In outline:
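Intracellular calcium fluorescence, read kinetically every second over 3 min, reports TRH-evoked signalling in HEK293 cells carrying TRHR. Test compounds were added 5 min ahead of a 1 nM TRH challenge.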

The target is the same in experiment [8]. The experiment in a line: qHTS assay to identify small molecule agonists of the thyrotropin-releasing hormone receptor (TRHR) signaling pathway (AID 1346891; calls by dose curve;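 note: HEK293 cells expressing TRHR with calcium dye readout; series mostly up to about 58 µM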). In outline:
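Cells: TRHR-Hek293, seeded and incubated 18 h. Dye loading: 2 h at 37 °C. Compound added from DMSO stock by pin tool. Read-out: kinetic calcium fluorescence over 3 min.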

Experiment [9] in a line: Human pregnane X receptor (PXR) small molecule agonists, qHTS cell viability counter screen (AID 1346977). Note: nearly all actives have a fitted effect of over 50% in size. The method, boiled down:
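Cytotoxicity counter screen run in the same wells as the PXR luciferase assay, using PXR-Luc HepG2 cells in charcoal-stripped serum medium. Viability: CellTiter-Fluor fluorescence after 24hr compound treatment.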

Experiment [10] is described as follows: Caspase-3/7 induction in HepG2 cells by small molecules, qHTS assay (AID 1346978). Note: nearly all actives have a fitted effect of over 15% in size. The method, boiled down: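 Wild-type HepG2 cells, 2,000/well, settled 5 hr at 37 C and 5% CO2, then compound-treated for 17 hr; caspase-3/7 activity read by luminescent Caspase-Glo 3/7 after 30 min at room temperature.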
Experiment [11] in a line: Caspase-3/7 induction in CHO-K1 cells by small molecules, qHTS cell viability counter screen (AID 1346979). Note: nearly all actives have a fitted effect of over 35% in size. The method, boiled down:
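Cytotoxicity counter screen run in parallel with the caspase-3/7 assay: CHO-K1 cells, 16hr compound treatment at 37C, then CellTiter-Fluor for 1hr before fluorescence reading.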

Experiment [12] is described as follows: Caspase-3/7 induction in CHO-K1 cells by small molecules, qHTS assay (AID 1346980). Note: nearly all actives have a fitted effect of over 15% in size. The method, boiled down: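 Wild-type CHO-K1 cells exposed to compounds for 17hr at 37 C, 5% CO2. Caspase-3/7 activity then measured by Caspase-Glo 3/7 luminescence after 30min at room temperature.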
Experiment [13] concerns the target Nuclear receptor subfamily 1 group I member 2 (Rattus norvegicus) (UniProt Q9R1A7). The experiment in a line: Rat pregnane X receptor (rPXR) activation by small molecules, qHTS assay (AID 1346983). Note: nearly all actives have a fitted effect of over 20% in size. The following applies: rPXR luciferase reporter cells, One-Glo luminescence, 24 h; max activation: hits give high values. The method, boiled down:
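Cell-based rPXR activation assay: rPXR cells, 2,000 per well, rested 5hr at 37 C, then exposed to compounds in DMSO for 24 hr at 37 C. Luciferase activity read by One-Glo luminescence after 30 min at room temperature.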

Experiment [14] addresses Acetylcholinesterase (Homo sapiens) (UniProt P22303). The experiment in a line: Acetylcholinesterase (AChE) small molecule antagonists: enzyme-based qHTS assay (AID 1347397; calls by dose curve; note: nearly all actives have a fitted effect of over 55% in size). Conditions: Potency: AChE enzyme activity inhibition. In outline:
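Recombinant human AChE (50 mU/mL) preincubated with compound 30 min at room temperature; acetylthiocholine plus DTNB then added, and thiocholine formation read colorimetrically after 10 min at room temperature. DMSO served as vehicle control.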

Experiment [15] can be described thus: qHTS assay to identify small molecule agonists of the TGF-beta/Smad signaling pathway - cell viability counter screen (AID 1346829). Note: top concentration of the series differs between compounds; nearly all actives have a fitted effect of over 45% in size. The method, boiled down:
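Compound-treated SBE-bla HEK 293T cells (5 hr, 37 C) were assessed for viability with CellTiter-Glo in parallel with the reporter read.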

Experiment [16] is described as follows: Caspase-3/7 induction in HepG2 cells by small molecules, qHTS cell viability counter screen (AID 1346981). Note: series mostly up to about 92 µM; nearly all actives have a fitted effect of over 30% in size. The method, boiled down: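 HepG2, WT, 2,000 cells/well; 5 hr pre-incubation 37 C/5% CO2; compound pin-transferred from DMSO; 16 hr exposure; CellTiter-Fluor, 1 hr; fluorescence read.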
For experiment [17], the target named is Nuclear receptor subfamily 1 group I member 2 (Homo sapiens) (UniProt O75469). The experiment in a line: Human pregnane X receptor (PXR) small molecule agonists, qHTS assay (AID 1346982). Note: nearly all actives have a fitted effect of over 35% in size. Note: potency is the fitted concentration of half-maximal effect. In outline:
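Luciferase signal from ONE-Glo (30 min, room temperature) measured activation of hPXR-driven CYP3A4 reporter expression in PXR-Luc HepG2 cells treated with compounds for 24 hr at 37 C.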

For experiment [18], the target named is Acetylcholinesterase (Homo sapiens) (UniProt P22303). In words: Acetylcholinesterase (AChE) small molecule antagonists: colormetric cell-based qHTS assay (AID 1347395; calls by dose curve; note: nearly all actives have a fitted effect of over 30% in size). In outline:
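Cells (SH-SY5Y, 2,000 per well) are seeded and left overnight at 37 C. Compound is added for 30 min, then DTNB and acetylthiocholine for a further 90 min at 37 C before absorbance-based thiocholine detection.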

For experiment [19], the target named is Nuclear receptor subfamily 1 group I member 2 (Homo sapiens) (UniProt O75469). In words: CYP3A4 induction through human pregnane X receptor (PXR) by small molecules, qHTS assay (AID 1346984). Note: nearly all actives have a fitted effect of over 40% in size. Note: potency is the fitted concentration of half-maximal effect. In outline: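 Luminescence readout: luciferase signal after One-Glo (30 min, room temperature), following 3 h at 37C with 3uM final Luciferin-IPA P450 substrate. Cells were DPX-2 (HepG2, PXR/CYP3A4-luc co-transfected) dosed for 24 h.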
Nuclear receptor subfamily 1 group I member 2 (Homo sapiens), sequence (O75469 whole entry, looked up): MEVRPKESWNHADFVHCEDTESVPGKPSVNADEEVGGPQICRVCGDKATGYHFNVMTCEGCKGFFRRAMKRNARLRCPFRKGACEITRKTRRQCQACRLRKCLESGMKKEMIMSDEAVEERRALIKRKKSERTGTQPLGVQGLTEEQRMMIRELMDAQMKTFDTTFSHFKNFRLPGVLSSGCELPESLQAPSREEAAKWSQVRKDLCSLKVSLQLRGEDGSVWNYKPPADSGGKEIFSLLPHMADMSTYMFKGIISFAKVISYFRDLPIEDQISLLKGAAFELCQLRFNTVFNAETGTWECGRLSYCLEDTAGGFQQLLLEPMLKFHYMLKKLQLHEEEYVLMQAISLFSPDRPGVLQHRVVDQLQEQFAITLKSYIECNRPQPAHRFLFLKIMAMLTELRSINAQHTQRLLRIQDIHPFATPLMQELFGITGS

The target is the same in experiment [20]. The experiment in a line: Human pregnane X receptor (PXR) activation by small molecules, qHTS assay (AID 1346985). Note: nearly all actives have a fitted effect of over 40% in size. Note: potency is the fitted concentration of half-maximal effect. The method, boiled down:
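DPX-2 cells (HepG2 co-transfected with a PXR response element and a CYP3A4-promoter luciferase construct) were seeded at 2,000 per well, rested 5 hr at 37C, then exposed to DMSO-dissolved compounds for 24 hr. Activation was read as luciferase luminescence.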
% is set by controls: 0 for no effect and ±100 for the full control effect.

Progesterone receptor (Homo sapiens), sequence (P06401 whole entry, looked up): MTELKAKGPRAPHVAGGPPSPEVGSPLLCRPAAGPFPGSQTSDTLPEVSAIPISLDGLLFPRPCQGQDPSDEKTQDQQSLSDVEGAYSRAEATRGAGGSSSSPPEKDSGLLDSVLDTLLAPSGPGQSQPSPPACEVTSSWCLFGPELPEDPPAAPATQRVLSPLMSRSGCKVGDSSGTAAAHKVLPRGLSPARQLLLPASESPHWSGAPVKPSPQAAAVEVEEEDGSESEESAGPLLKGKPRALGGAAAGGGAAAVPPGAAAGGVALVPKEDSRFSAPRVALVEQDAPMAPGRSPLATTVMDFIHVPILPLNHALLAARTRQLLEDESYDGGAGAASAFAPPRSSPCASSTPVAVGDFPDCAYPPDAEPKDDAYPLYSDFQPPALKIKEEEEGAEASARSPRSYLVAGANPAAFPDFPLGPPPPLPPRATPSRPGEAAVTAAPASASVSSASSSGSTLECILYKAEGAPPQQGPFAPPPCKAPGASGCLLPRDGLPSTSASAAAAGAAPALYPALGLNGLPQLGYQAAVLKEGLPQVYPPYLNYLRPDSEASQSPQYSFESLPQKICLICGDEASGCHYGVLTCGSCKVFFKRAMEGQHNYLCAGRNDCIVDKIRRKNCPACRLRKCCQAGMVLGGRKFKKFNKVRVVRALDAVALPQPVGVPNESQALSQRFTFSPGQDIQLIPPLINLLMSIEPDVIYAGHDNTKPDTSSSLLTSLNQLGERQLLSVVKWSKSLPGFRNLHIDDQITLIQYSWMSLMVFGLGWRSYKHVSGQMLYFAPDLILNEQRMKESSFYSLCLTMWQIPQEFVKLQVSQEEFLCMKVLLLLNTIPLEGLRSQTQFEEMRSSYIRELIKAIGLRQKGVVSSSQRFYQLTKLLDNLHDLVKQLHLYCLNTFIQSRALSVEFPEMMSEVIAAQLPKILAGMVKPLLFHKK
Acetylcholinesterase (Homo sapiens), sequence (P22303 whole entry, looked up): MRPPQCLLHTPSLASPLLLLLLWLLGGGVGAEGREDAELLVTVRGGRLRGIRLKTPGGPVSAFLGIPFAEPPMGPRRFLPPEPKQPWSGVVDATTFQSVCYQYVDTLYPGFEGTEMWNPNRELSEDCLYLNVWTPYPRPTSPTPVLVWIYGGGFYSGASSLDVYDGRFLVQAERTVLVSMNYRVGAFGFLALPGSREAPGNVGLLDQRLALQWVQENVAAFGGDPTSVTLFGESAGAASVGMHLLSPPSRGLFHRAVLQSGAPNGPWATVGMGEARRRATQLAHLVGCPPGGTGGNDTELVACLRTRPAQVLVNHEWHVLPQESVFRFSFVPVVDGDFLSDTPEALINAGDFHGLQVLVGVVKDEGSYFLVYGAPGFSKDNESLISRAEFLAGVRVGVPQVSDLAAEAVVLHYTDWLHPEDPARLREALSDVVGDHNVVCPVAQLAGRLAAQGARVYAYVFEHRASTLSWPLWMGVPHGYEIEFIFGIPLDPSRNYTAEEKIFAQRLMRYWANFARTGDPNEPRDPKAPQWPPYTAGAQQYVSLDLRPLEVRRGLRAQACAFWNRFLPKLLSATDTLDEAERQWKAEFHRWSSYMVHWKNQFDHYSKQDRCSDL
Thyrotropin-releasing hormone receptor (Homo sapiens), sequence (P34981 whole entry, looked up): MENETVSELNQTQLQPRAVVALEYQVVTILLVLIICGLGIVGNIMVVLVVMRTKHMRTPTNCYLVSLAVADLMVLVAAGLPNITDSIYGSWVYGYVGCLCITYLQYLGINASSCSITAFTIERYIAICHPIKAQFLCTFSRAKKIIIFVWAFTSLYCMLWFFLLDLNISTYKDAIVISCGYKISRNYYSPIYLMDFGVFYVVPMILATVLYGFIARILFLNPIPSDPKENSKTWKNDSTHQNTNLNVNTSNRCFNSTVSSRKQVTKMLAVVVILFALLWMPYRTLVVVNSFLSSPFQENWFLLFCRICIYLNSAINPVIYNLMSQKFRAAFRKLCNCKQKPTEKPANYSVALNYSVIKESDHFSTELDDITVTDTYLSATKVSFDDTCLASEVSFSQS
Nuclear receptor subfamily 1 group I member 2 (Rattus norvegicus), sequence (Q9R1A7 whole entry, looked up): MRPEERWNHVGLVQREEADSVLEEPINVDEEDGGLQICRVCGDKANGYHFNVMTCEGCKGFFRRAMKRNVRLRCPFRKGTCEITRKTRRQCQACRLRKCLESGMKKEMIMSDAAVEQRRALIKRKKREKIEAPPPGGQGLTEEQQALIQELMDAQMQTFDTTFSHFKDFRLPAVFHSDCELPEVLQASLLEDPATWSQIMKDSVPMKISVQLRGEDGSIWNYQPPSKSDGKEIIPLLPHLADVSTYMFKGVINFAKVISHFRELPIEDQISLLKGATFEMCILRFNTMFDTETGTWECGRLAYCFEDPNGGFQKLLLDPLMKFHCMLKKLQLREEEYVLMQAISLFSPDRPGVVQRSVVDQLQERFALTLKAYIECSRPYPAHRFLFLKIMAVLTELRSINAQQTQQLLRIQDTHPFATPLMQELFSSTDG

With `CN1CCN(C(=O)O[C@H]2c3nccnc3C(=O)N2c2ccc(Cl)cn2)CC1`, the Potency entry in [1], in [2], in experiment [3], in experiment [4], in [5] and in experiment [9] was “inactive” in each case. Further, the Potency result in experiment [10], in [11], in experiment [12] and in experiment [14] was “inactive” each time. The call in experiment [6], in [7] and in experiment [8] was inactive. For the same compound, the max activation in experiment [13] was 2%.

`CCCCC(=O)Cl`: the Potency result in experiment [1], in experiment [2], in [3], in experiment [4], in experiment [5] and in [9] was “inactive” in each case. For the same compound, the Potency entry in experiment [10], in experiment [11], in experiment [12], in experiment [16], in [17] and in experiment [18] was “inactive” each time. The Potency entry in experiment [14] is “inactive”. Also, the call in experiment [15] and in [6] was inactive.

With `CC(=O)Nc1cc([As](=O)(O)O)ccc1O`, the Potency entry in experiment [1], in experiment [2], in experiment [3], in experiment [4], in experiment [5] and in experiment [9] was “inactive” in each case. Moreover, the Potency result in [10], in experiment [11], in experiment [12], in experiment [16], in experiment [17] and in experiment [19] was “inactive” throughout. The Potency result in [20], in [18] and in experiment [14] was “inactive” in each case. In addition, the result in experiment [6], in [7] and in experiment [8] was inactive. Moreover, the max activation in [13] is -4.41%.

As to `N#CCBr`, the Potency result in experiment [1], in [2], in [3], in experiment [4], in experiment [5] and in experiment [9] was “inactive” in each case. In addition, the Potency result in [10], in [11], in experiment [12], in experiment [16], in [17] and in experiment [18] was “inactive” in each case. In addition, the Potency result in [14] was “inactive”. Further, the compound was classed as inactive in experiment [6], in [7] and in experiment [8].

In the case of `N#CC(O)c1ccccc1` (stereo not given), the Potency result in experiment [1], in [2], in [3], in experiment [4], in [5] and in experiment [9] was “inactive” each time. Also, the Potency entry in experiment [10], in [12] and in [14] was “inactive” each time. Further, the compound was classed as inactive in experiment [15], in experiment [6], in experiment [7] and in [8].

As to `CCN(CC)CCOC(=O)C(C)(c1ccccc1)c1ccccc1`, the Potency entry in experiment [1], in experiment [2], in [3], in [4], in experiment [5] and in experiment [10] was “inactive” each time. In addition, the Potency entry in experiment [11], in experiment [12], in experiment [18] and in experiment [14] was “inactive” in each case. Moreover, the compound was classed as inactive in experiment [15], in experiment [6], in [7] and in [8]. For the same compound, the Potency is 13.3 µM (active) in experiment [17], 7.94 µM (active) in experiment [19] and 8.91 µM (active) in [20]. Moreover, the max activation in experiment [13] was 7.07%.

Take `O=C(Cc1ccccc1)OCc1ccccc1`: the Potency entry in [1], in experiment [2], in [3], in experiment [4], in experiment [5] and in [9] was “inactive” throughout. Besides, the Potency entry in experiment [10], in experiment [11], in [12], in experiment [16], in [17] and in experiment [18] was “inactive” each time. Also, the result in experiment [15] and in experiment [6] was inactive.

As for `O=C(O)C(Br)CBr` (stereo not given), the Potency in experiment [1] is 5.54 µM (active); in experiment [17], 62.2 µM (active). Also, the Potency result in experiment [2], in [3], in [4], in [5], in experiment [9] and in experiment [10] was “inactive” in each case. Besides, the Potency entry in experiment [12], in [16], in [18] and in [14] was “inactive” in each case. Moreover, the call in [15], in experiment [6], in experiment [7] and in experiment [8] was inactive.

These data come from PubChem BioAssay (Tox21).
